# Laboratory results: PubChem BioAssay (NCATS)
# A number with no mark means an inactive call. Records with an inconclusive call do not appear. A call without a number means that no potency is given here. Activity calls are given as the source filed them. Unless noted, calls come from the whole dose curve; as a rule, active = well fitted curve in the direction sought with a large enough effect; inconclusive = small, poorly fitted or top-dose-only effect, or another doubt; inactive = no such curve, though single readings can be large; an effect the other way counts as inactive or inconclusive.
# Tests used:
# [1] = Cell Viability - BJ (AID 421; calls by dose curve;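 note: potency is the fitted concentration of half-maximal effect; cells exposed to compound for 40 hours at 37 °C before readout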); settings: BJ fibroblast viability, qHTS
# How it was run: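 Cytotoxicity in human BJ foreskin fibroblasts is scored as loss of cellular ATP after a 40-hour exposure, measured by luciferase luminescence. Controls are DMSO and 100 uM tamoxifen.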
# [2] = Cell Viability - HepG2 (AID 433; calls by dose curve;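 note: potency is the fitted concentration of half-maximal effect; potency for ATP loss meaning cytotoxicity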); settings: qHTS
# How it was run: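 HepG2 cells, 1500 per well, treated 40 hr at 37 °C in complete medium; viability from intracellular ATP by CellTiter-Glo luminescence. Normalized to DMSO and 100 uM tamoxifen; AC50 from Hill fit of qHTS concentration-response.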
# [3] = Cell Viability - MRC5 (AID 434; calls by dose curve;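 note: potency is the fitted concentration of half-maximal effect; potency reflects cytotoxicity seen as loss of intracellular ATP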); settings: MRC5 lung fibroblast viability, qHTS
# How it was run: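 qHTS cytotoxicity in human lung fibroblast MRC5 cells; 40 hr treatment, 37 °C; cellular ATP by luciferase luminescence; DMSO = 0%, 100 uM tamoxifen = 100% inhibition; Hill-fit AC50.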
# [4] = molecular target: Mitogen-activated protein kinase 10 (Mus musculus) (UniProt Q61831); assay: JNK3 AlphaScreen Assay (AID 530; active = well fitted curve in either direction with a large enough effect, not every such curve was filed as active;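 note: kinase came from lysate of stimulated human HepG2 cells; signal reports phosphorylation of biotinylated GST-cJun 1-79 at Ser73 with 10 µM ATP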); settings: JNK3 lysate, c-Jun phosphorylation; series mostly up to 57.1 µM
# How it was run: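 Compound titrations were preincubated 15 minutes at room temperature with substrate, antibody and pre-activated JNK3-containing HepG2 lysate. Reactions were started with 10 uM ATP and stopped with EDTA-containing bead buffer for AlphaScreen detection.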
# [5] = Cell Viability - N2a (AID 540); settings: N2a mouse neuroblastoma cell viability; activity change, negative = cytotoxicity: at 92.2 µM (top of the series); note: nearly all actives have a fitted effect of over 45% in size; note: potency is the fitted concentration of half-maximal effect
# How it was run: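 Luminescent ATP signal (CellTiter-Glo, 20 min at room temperature) served as the viability read-out after N2a cells were treated with compounds for 40 hours at 37 °C. Concentration-response data were fitted to the Hill equation for AC50.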
# [6] = Cell Viability - NIH 3T3 (AID 541); settings: NIH 3T3 cell viability, qHTS; activity change, negative = cytotoxicity: at 92.2 µM (top of the series); note: nearly all actives have a fitted effect of over 25% in size; note: potency is the fitted concentration of half-maximal effect
# How it was run: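 Luminescent ATP signal (CellTiter-Glo) served as the viability read-out after NIH 3T3 cells were exposed to compounds over a concentration range for 40 hr at 37 °C. Hill-equation modelling of concentration-response data gave AC50.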
# [7] = Cell Viability - HUV-EC-C (AID 542); settings: HUV-EC-C endothelial cell viability, qHTS; series mostly up to 92.2 µM; note: nearly all actives have a fitted effect of over 35% in size; note: potency is the fitted concentration of half-maximal effect
# How it was run: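 qHTS cytotoxicity: HUV-EC-C, 1000 cells/well, 5 hr settle, compound 40 hr 37 °C, CellTiter-Glo, luminescence. AC50 via Hill equation.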
# [8] = Cell Viability - H-4-II-E (AID 543); settings: H-4-II-E rat hepatoma viability; series mostly up to 92.2 µM; note: nearly all actives have a fitted effect of over 35% in size; note: potency is the fitted concentration of half-maximal effect
# How it was run: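 Luminescent ATP signal (CellTiter-Glo) served as the viability read-out, with cytotoxicity seen as a concentration-dependent ATP drop. Cells were treated for 40 hours in complete medium. AC50 values derive from Hill-equation modelling.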
# [9] = Cell Viability - SH-SY5Y (AID 544); settings: SH-SY5Y neuroblastoma cell viability; series mostly up to 92.2 µM; note: nearly all actives have a fitted effect of over 55% in size; note: potency is the fitted concentration of half-maximal effect
# How it was run: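 Luminescent ATP read-out (CellTiter-Glo) measures loss of viable SH-SY5Y neuroblastoma cells after 40 hr compound exposure at 37 °C. AC50 values derive from standard Hill modelling of qHTS concentration-response data.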
# [10] = Cell Viability - Renal Proximal Tubule (AID 545); settings: renal proximal tubule cells viability; activity change, negative = cytotoxicity: at 91.7 µM (top of the series); note: nearly all actives have a fitted effect of over 40% in size; note: potency is the fitted concentration of half-maximal effect
# How it was run: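 Rat renal proximal tubule primary cells, 1000/well, exposed to compounds for 40 hr at 37 °C in complete medium; cellular ATP read by CellTiter-Glo luminescence. AC50 from concentration-response fitted with standard Hill equation.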
# [11] = Cell Viability - Mesenchymal (AID 546); settings: mesenchymal cells viability, qHTS; series mostly up to 91.7 µM;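 note: cells exposed to compound for 40 hours before reading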; note: potency is the fitted concentration of half-maximal effect
# How it was run: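 AC50 values reflect the drop in intracellular ATP in a human kidney mesenchymal line derived from normal glomeruli. Treatment lasts 40 hr at 37 °C in complete medium, and the signal comes from CellTiter-Glo luminescence.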
# [12] = molecular target: Glucocorticoid receptor (Homo sapiens) (UniProt P04150); assay: GR-GFP Redistribution (AID 450;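 active = compounds whose dose series gives a full or clear partial fitted curve of increased nuclear translocation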; note: potency is the fitted concentration of half-maximal effect); settings: U2OS GR-GFP nuclear translocation, laser cytometry, 2 h
# Chain of Glucocorticoid receptor (Homo sapiens) (P04150 whole entry, looked up, the tested form may be a part): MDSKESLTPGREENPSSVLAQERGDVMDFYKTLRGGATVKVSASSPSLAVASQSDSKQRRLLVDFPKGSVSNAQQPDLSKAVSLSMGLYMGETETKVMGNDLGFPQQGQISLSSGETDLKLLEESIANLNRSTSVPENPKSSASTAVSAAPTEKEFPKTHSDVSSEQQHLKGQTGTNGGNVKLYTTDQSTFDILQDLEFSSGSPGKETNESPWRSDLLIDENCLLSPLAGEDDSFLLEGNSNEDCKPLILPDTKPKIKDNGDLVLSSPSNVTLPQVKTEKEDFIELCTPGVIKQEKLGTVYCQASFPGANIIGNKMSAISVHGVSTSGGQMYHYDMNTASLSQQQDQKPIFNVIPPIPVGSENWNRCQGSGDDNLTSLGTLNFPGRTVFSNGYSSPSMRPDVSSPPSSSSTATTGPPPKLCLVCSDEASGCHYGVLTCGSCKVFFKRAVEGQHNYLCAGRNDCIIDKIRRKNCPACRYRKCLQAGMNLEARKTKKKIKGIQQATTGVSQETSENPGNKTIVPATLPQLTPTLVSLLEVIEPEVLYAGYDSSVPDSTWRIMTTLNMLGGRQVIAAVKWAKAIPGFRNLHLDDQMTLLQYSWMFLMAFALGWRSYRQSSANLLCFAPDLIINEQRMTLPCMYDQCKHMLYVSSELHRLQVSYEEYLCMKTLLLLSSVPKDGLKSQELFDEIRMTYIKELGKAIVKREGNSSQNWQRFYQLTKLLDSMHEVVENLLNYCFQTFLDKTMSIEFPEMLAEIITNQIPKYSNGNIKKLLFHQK
# [13] = molecular target: Glucocorticoid receptor (Homo sapiens) (UniProt P04150); assay: GR-EFC Redistribution (AID 451; calls by dose curve; note: potency is the fitted concentration of half-maximal effect); settings: CHO-K1 GR-EFC translocation, beta-gal luminescence, 2 h
# How it was run: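 Translocation of GR-ED fusion to nuclear EA restores b-gal, read by luminescence after 1 h room-temperature detection. Engineered CHO-K1 biosensor cells, 1,000/well, exposed 2 h at 37 C to titrations up to 46 uM final.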
# [14] = molecular target: 3',5'-cyclic-AMP phosphodiesterase 4B (Homo sapiens) (UniProt Q07343); assay: qHTS Assay for Inhibitors of PDE-IV (AID 607; active = well fitted activation curve with a large enough effect in the main read-out, with a control signal flat, not every such curve was filed as active); settings: HEK293 ACTOne CNG channel cells, membrane potential fluorescence; series mostly up to 22.9 µM
# Chain of 3',5'-cyclic-AMP phosphodiesterase 4B (Homo sapiens) (Q07343 whole entry, looked up): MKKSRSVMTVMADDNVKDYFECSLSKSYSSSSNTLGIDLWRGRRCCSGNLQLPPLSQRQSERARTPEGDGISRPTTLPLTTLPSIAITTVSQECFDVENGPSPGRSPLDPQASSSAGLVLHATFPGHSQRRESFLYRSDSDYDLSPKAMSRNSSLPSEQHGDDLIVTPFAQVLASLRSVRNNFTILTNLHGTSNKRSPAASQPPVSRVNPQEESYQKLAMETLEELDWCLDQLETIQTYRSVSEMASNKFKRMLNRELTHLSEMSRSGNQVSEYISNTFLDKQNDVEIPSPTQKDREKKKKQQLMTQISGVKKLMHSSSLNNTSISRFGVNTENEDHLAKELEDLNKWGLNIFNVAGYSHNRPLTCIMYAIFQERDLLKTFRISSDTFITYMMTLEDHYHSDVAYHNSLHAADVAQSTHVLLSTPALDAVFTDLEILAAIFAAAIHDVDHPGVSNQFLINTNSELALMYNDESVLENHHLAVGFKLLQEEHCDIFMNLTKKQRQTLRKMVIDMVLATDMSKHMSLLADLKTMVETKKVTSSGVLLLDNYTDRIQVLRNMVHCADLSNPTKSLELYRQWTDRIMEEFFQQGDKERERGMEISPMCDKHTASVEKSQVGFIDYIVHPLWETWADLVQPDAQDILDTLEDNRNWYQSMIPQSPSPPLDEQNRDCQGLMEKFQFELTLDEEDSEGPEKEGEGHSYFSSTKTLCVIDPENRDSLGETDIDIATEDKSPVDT
# How it was run: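 The readout is membrane depolarisation from a cAMP-sensing CNG channel, detected with a potential dye at ex 535/em 590. Cells were HEK293-derived (endogenous PDE-IV) at 1000 cells/well, titrated up to 22.9 uM final.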
# [15] = Cell Viability - Jurkat (AID 426;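 active = dose-dependent loss of cell ATP signal giving a full or clear fitted curve, ranked by lower potency value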; note: potency is the fitted concentration of half-maximal effect); settings: qHTS
# How it was run: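 qHTS, 1536-well; Jurkat E6-1, 5000 cells/well, complete medium; cpd 40 hr, 37 °C; CellTiter-Glo 20 min RT; luminescence. AC50 by Hill fit.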
# [16] = NFAT Signaling Pathway (AID 444; active = well fitted curve in either direction with a large enough effect, not every such curve was filed as active;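 note: carbachol stimulus at about its EC50 of 1 µM final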); settings: Jurkat NFAT-bla M1, carbachol, beta-lactamase ratio, 5 h; at 38 µM (top of the series) unless noted
# How it was run: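 Read-out: CCF4 FRET ratio (460 nm/530 nm) after 1 h RT dye loading, used for %activity and AC50 from titration series. Cells: Jurkat NFAT-β-lactamase/M1 line, treated with compound plus 1 uM carbachol for 5 h, 37 °C.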
Compound,Potency [1],Potency [2],Potency [3],outcome [4],Potency [5],Potency [6],Potency [7],Potency [8],Potency [9],Potency [10],Potency [11],Potency [12],Potency [13],Potency [14],Potency [15],"activity change, negative = cytotoxicity [6]","activity change, negative = inhibition [16]"
Oc1cc(Cl)c(Cl)cc1Cl,> 92 µM,> 92 µM,> 92 µM,inactive,25.1 µM (active),inactive,inactive,inactive,inactive,inactive,inactive,,,,,,
C[C@H](N)CN1CCc2ccc(Br)cc21,,,,,,,,,,,,> 46 µM,> 46 µM,inactive,,,
[Cl-].[Cl-].[Hg+2],29.4 µM (active),,33.4 µM (active),,31.6 µM (active),15.8 µM (active),10 µM (active),20 µM (active),0.158 µM (active),0.316 µM (active),12.6 µM (active),,,,25.3 µM (active),,
O=[N+]([O-])c1ccc(F)c([N+](=O)[O-])c1,59.9 µM (active),46.1 µM (active),> 92 µM,,,,inactive,,25.1 µM (active),,inactive,,,,8.96 µM (active),-151% (active),
O=C(O)C(Cl)(Cl)Cl,> 92 µM,> 92 µM,> 92 µM,,inactive,inactive,inactive,inactive,inactive,inactive,inactive,,,,> 92 µM,,
Cc1cc(C)cc(C(=O)OC2C[C@H]3CC[C@@H](C2)N3C)c1 (stereo partly drawn),,,,,,,,,,,,> 46 µM,> 46 µM,,,,
Clc1ccccc1Cl,> 92 µM,> 92 µM,> 92 µM,,inactive,inactive,inactive,inactive,inactive,inactive,inactive,,,,> 92 µM,,
C[C@H]1CCC[C@H](O)CCCCCc2cc(O)cc(O)c2C(=O)O1,> 92 µM,> 92 µM,> 92 µM,inactive,inactive,,inactive,inactive,,inactive,inactive,,,,> 92 µM,-108% (active),
CCCCCCCCOC(=O)c1ccccc1C(=O)OCCCCCCCC,> 92 µM,> 92 µM,> 92 µM,,inactive,inactive,inactive,inactive,inactive,inactive,inactive,,,,,,
N[C@@H](Cn1oc(=O)[nH]c1=O)C(=O)O,,,,inactive,,,,,,,,> 46 µM,> 46 µM,,,,
[O]=[Cd],> 92 µM,> 92 µM,> 92 µM,,inactive,inactive,inactive,inactive,inactive,inactive,inactive,,,,> 92 µM,,
O=C1CCO1,> 92 µM,> 92 µM,> 92 µM,inactive,inactive,inactive,inactive,inactive,inactive,inactive,inactive,,,,> 92 µM,,
O=Cc1ccco1,> 92 µM,> 92 µM,> 92 µM,,inactive,inactive,inactive,inactive,inactive,inactive,inactive,,,,> 92 µM,,
C[N+]1(C)CCc2cc3c(cc2[C@H]1[C@@H]1OC(=O)c2c1ccc1c2OCO1)OCO3,,,,,,,,,,,,> 20.6 µM,,,,,-19.2% [at 17.2 µM]
C[C@]12CCC(=O)C[C@@H]1CC[C@@H]1[C@@H]2CC[C@]2(C)[C@@H](O)CC[C@@H]12,> 92 µM,> 92 µM,> 92 µM,inactive,inactive,inactive,inactive,,inactive,inactive,inactive,,,,> 92 µM,,
O=C/C=C/c1ccccc1,> 92 µM,> 92 µM,> 92 µM,inactive,inactive,12.6 µM (active),inactive,inactive,inactive,inactive,inactive,,,,,,
